Source: PubChem (Paczesny and Yang Labs, IUPUI and University of Michigan)
Many of the other results were omitted from the sample, so hits are more common in it than they were.
ST2 IL33 inh – IL1RL1 inhibition; Q01638; AlphaLISA ST2-Fc/biotin-IL-33 interaction, 1 h; inhibition, % for hits at 17 µM; hit rate 2.3% among 78,000; in the data active = inhibition above about 30%
Target sequence (Q01638 whole entry, looked up): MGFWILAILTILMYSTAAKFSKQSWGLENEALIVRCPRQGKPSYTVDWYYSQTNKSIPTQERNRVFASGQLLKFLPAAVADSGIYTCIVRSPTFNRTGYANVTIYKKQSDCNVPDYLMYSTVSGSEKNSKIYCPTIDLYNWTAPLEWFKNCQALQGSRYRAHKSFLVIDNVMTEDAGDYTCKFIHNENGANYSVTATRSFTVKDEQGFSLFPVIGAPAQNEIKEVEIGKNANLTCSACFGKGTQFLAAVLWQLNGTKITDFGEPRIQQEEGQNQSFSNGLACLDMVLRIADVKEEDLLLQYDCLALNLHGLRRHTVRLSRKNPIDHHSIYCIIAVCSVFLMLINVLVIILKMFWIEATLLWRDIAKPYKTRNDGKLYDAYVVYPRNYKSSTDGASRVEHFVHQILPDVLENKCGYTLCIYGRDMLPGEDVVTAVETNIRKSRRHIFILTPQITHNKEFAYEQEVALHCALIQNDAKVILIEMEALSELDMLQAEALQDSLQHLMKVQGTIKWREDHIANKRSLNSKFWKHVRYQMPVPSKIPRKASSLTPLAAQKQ
* marks the source's active call; other numbers are inactive results; i = inactive; ! = not active in a repeat.

SMILES | ST2 IL33 inh
CCOc1ccc(CNc2ccc3c(c2)ncn3C(C)(C)C)cc1 | i
Cc1nc(CNC(=O)c2cc(CC(C)C)nn2C)cs1 | i
CCSCCOC(=O)C1=C(C)NC(=O)NC1c1cccc(OC)c1 (configuration not stated) | i
CNC(=O)c1ccc(CNC(=O)c2cccc(-c3ccccc3OC)c2)o1 | i
Cc1cc(NC(=O)c2ccc3c(c2)OCO3)nc2c1c(=O)oc1ccccc12 | i
O=C(CN1C(=O)/C(=C\c2cccc(Cl)c2)Sc2ccccc21)NCCCN1CCOCC1 | 32%*
CC(C)c1nc(CNC2CCC3(CCNCC3)CC2)cs1 | i
NC(=O)c1csc(-c2cc(NC3CCCC3)nc3[nH]ccc23)n1 | i
CC1(C)CC(=O)C2=C(C1)Nc1sc(C#N)c(N)c1C2c1ccccc1 (configuration not stated) | 33%*
COc1cc(/C=C2/C(=O)N(c3ccc(Cl)c(Cl)c3)N=C2C)cc(OC)c1OC | 55%*
CNC(=O)C(C)N(C)Cc1cccc(C(=O)OC)c1 (configuration not stated) | i
CCc1ccc(Nc2nnc(Cc3ccccc3Cl)c(=O)[nH]2)cc1 | i
CCCn1cnc2c(cnn2-c2ccc(F)cc2)c1=O | i
O=C(O)C1(CC2CCCCO2)CCN(c2noc(-c3ccccc3)n2)CC1 (configuration not stated) | i
CCN1CCN(Cc2c(C)[nH]c3c(C)cc(C)cc3c2=O)CC1 | i
Cc1ccc(C)c(S(=O)(=O)N=C(c2ccc(Cl)cc2)N(C)C)c1 | 78%*
Cc1ccc(-n2nc3c(c2NC(=O)c2c(F)cccc2F)CSC3)c(C)c1 | i
Cc1c(CC(Cl)(Cl)Cl)c2c(n1O)CC(C)(C)CC2=O | i
O=C(NCc1cnn2ccccc12)c1cccc(Cn2cccn2)c1 | i
O=C1OC(c2ccccc2)=C/C1=C\c1c(Cl)cccc1Cl | 46%*
O=C1CCc2cc(S(=O)(=O)N3CCc4ccccc4C3)ccc2N1 | i
COc1ccc(C2=NN(C(=O)CCC(=O)O)C(c3cc4ccccc4nc3Cl)C2)cc1OC (configuration not stated) | i
Cc1[nH]c2c(C(=O)N3CCC4(CC3)C(=O)NCCN4C)cccc2c1C | i
CCOc1cc(/C=C2/NC(=O)NC2=O)ccc1OCc1ccccc1C#N | i
CCC(=O)N1CCc2cc(Br)cc(S(=O)(=O)Nc3ccc(F)cc3)c21 | i
SMILES | ST2 IL33 inh
COc1ccc(OC)c(-c2cc(Cl)c3c(c2)CC(CNC(=O)CCn2cncn2)O3)c1 (configuration not stated) | i
CC(O)c1cccc(-c2cc(NC3CCNCC3)nc3[nH]ccc23)n1 (configuration not stated) | 46%*
CCN(CC)C(=O)[C@@H](C)C1CC[C@@]2(C)CC[C@H](NC(=O)c3ccncc3)[C@@H](C)[C@@H]2[C@H]1O (some centres not stated) | 49%*
COCCNC(=S)N[C@H]1C[C@H]2C(=O)NC[C@@H](CCC(=O)N3CCN(c4ccccn4)CC3)N2C1 | i
CN1CCC(n2cnc(-c3ccccc3)c2-c2cccc3cccnc23)CC1 | 30%*
Cc1cc(OCC(=O)NC2CCCC2)ccc1Cl | i
Cc1ccc(/C=C2\C(=O)NN(c3ccc(Cl)c(Cl)c3)C2=O)s1 | i
C=C(C)COc1ccccc1C(=O)N1CCC(c2ccncc2)CC1 | i
Cc1csc2ncc(C(=O)Nc3ccon3)c(=O)n12 | 97%*!
COc1ccc(CNC(=O)c2cc3cc4ccc(OC)cc4nc3o2)cc1 | i
COc1ccc(C(=O)N2C[C@@H]3C[C@H](C2)c2c(NC(=O)c4cncnc4)ccc(=O)n2C3)cc1 | i
CCCN(C(=O)Cc1c(C(=O)O)[nH]c2ccccc12)c1ccc(F)cc1 | i
CSc1c(CC(=O)O)n(C)c2ccccc12 | i
Cc1ccccc1OCc1nc(C#N)c(N2CCCC2)o1 | 71%*
COC(=O)COc1ccc(S(=O)(=O)Nc2ccc3c(c2)OCCO3)cc1 | i
Cc1nn(Cc2ccccc2Cl)c(C)c1NC(=O)CCCn1nc([N+](=O)[O-])cc1C | i
Cc1cc(-c2nccn2CCN2CCN(c3ncccn3)CC2)cc(C)c1O | i
Cc1ccccc1-c1noc(CN2CCCC2c2nc(-c3ccccn3)no2)n1 (configuration not stated) | i
COc1ccc(OC)c(N=Cc2c(O)c(OC)cc(Br)c2Br)c1 | i
Cc1cccc(NS(=O)(=O)c2ccc3[nH]c(=O)[nH]c3c2)c1 | i
COc1cc(/C=C2\SC(=Nc3c(C)n(C)n(-c4ccccc4)c3=O)NC2=O)ccc1O | i
Cc1ccccc1NC(=O)c1cc2cc(Br)ccc2oc1=O | i
CCSc1nc2c(c(=O)n1-c1ccccc1OC)SCC2 | i
COc1ccc(Nc2cc(C)nc(Nc3ccc(NC(=O)C4CCCCC4)cc3)n2)cc1 | 34%*
N=C1S/C(=C/c2ccc(-c3ccccc3C(=O)O)o2)C(=O)N1c1nccs1 | i
SMILES | ST2 IL33 inh
Cc1cccc(N(C(=O)c2ccccc2F)C2C=CS(=O)(=O)C2)c1 (configuration not stated) | i
Cc1ocnc1C(=O)N1CCC2(CCCN(Cc3ccc(F)c(F)c3)C2=O)C1 (configuration not stated) | i
Cc1ccc2nc(-c3ccc(Cl)cc3)cc(C#N)c2c1 | i
Cc1cccc(NC(=O)CSc2nc3c(c(=O)n2-c2ccccc2)SCC3)c1C | i
CCOC(=O)c1c(NC(=O)c2cc3cc(OC)ccc3oc2=O)sc(C)c1C | i
Cc1ccc(S(=O)(=O)Nc2cccc(C(=O)NN)c2)cc1 | i
O=[N+]([O-])c1ccccc1CN1CCN(Cc2ccccn2)CC1 | i
O=C(Nc1cccc(F)c1)c1c[nH]c(=O)n(-c2ccccc2)c1=O | i
Cc1ccc(NC(=O)c2ccc(Cl)cc2Cl)cc1[N+](=O)[O-] | i
Cc1cc(N2CCOCC2)cc(C)[n+]1OC(=O)N(c1ccccc1)c1ccccc1 | i
O=C1C(=C(c2ccccc2)c2ccccc2)C(=O)c2ccccc21 | 39%*
Cc1c(C(C)NCc2ccc(F)c(F)c2)cnn1-c1ccccc1 (configuration not stated) | i
CC1CCN(C(=O)Cc2c(C(=O)O)[nH]c3ccc(Cl)cc23)CC1 | i
O=C1/C(=C/c2c[nH]c3ccccc23)CC/C1=C\c1c[nH]c2ccccc12 | i
COc1cc(/C=C2/SC(=O)NC2=O)c([N+](=O)[O-])cc1OC | i
O=C(Nc1ccc(N2CCCC2)cc1)C(Cl)(Cl)Cl | 38%*
O=C(Cn1c(-c2ccccc2F)nc2ccccc2c1=O)N1CCN(c2ccc(F)cc2)CC1 | i
CC(C)=CCc1c(OC2OC(CO)C(O)C(O)C2O)cc2c(c1O)C(=O)C(O)C(c1ccc(O)cc1)O2 (configuration not stated) | i
O=C(Nc1nc(-c2cccs2)cs1)c1cc2ccccc2oc1=O | i
CCOc1ccc(N2C(=O)S/C(=C\c3ccc(C)o3)C2=O)cc1 | 34%*
CC(C)N1C(=O)S/C(=C\c2ccc(-c3cccc(C(=O)O)c3)o2)C1=O | i
